# AmpC no deterg = qHTS Inhibitors of AmpC Beta-Lactamase (assay without detergent); P00811; AmpC nitrocefin hydrolysis, absorbance 480 nm, 0.0001% Triton; Potency, µM (titrated, usually from 57.1 µM), hits mostly inhibitors; 330,000 compounds, 0.52% hits; AID 485341, 2010; further: nearly all actives have a fitted effect of over 20% in size
# Target sequence (P00811 whole entry, looked up): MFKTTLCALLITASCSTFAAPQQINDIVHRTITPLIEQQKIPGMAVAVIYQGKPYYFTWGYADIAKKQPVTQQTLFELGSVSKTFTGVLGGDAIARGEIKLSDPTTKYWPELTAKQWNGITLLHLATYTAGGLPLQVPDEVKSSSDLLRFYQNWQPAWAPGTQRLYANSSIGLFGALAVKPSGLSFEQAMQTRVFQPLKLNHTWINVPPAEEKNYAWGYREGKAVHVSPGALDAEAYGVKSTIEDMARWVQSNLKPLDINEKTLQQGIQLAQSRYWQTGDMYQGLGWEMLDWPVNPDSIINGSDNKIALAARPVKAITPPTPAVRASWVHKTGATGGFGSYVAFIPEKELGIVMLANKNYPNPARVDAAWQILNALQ
#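 AmpC (5.3 nM in the dispensed reagent) in 20 mM phosphate pH 7.0 with 0.01% (detergent screen) or 0.0001% Triton X-100 was preincubated with compounds for 15 min at room temperature. Nitrocefin was then added from an 800 uM solution, and hydrolysis was followed at 480 nm.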
# RE007 growth inh = qHTS Assay for Inhibitors of the HIV-1 protein Vpr; S. pombe RE007 Vpr strain, BacTiter-Glo ATP luminescence, 24 h; Potency, µM (highest dose often 92.2 µM), most hits filed as inhibitors; 360,000 compounds, 0.21% hits; AID 651644, 2012; active means well fitted falling curve with a large enough effect; inconclusive means small, poorly fitted or top-dose-only effect; inactive means no such curve, though single readings can be large or run the other way; further: nearly all actives have a fitted effect of over 50% in size
#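 Fission yeast RE007 carrying one integrated HIV-1 vpr copy, seeded at OD 0.01 in PMG+AL medium with 23 nL pinned compound. Grown 24 h at 30 degrees; viability read by BacTiter-Glo luminescence after 5 min.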
# AmpC inh detg = qHTS Inhibitors of AmpC Beta-Lactamase (assay with detergent); P00811; AmpC hydrolysis of nitrocefin, absorbance 480 nm, 0.01% Triton; Potency, µM (doses to about 114 µM), usual class: inhibitors; 370,000 compounds, 0.041% hits; AID 485294, 2010; further: nearly all actives have a fitted effect of over 25% in size
#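 AmpC (5.3 nM in the dispensed reagent) in 20 mM phosphate pH 7.0 with 0.01% (detergent screen) or 0.0001% Triton X-100 was preincubated with compounds for 15 min at room temperature. Nitrocefin was then added from an 800 uM solution, and hydrolysis was followed at 480 nm.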
# Sm TGR block = qHTS Assay for the Inhibitors of Schistosoma Mansoni Peroxiredoxins; Schistosoma mansoni thioredoxin glutathione reductase (TGR), Q962Y6; AID 485364, 2010; purified TGR, DTNB reduction, TNB absorbance 405 nm; 360,000 compounds, 3% hits; Potency, µM (highest dose often 114 µM), most hits filed as inhibitors; further: nearly all actives have a fitted effect of over 60% in size
#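 First, TGR (20 nM dispensed) and NADPH were mixed with compound. Second, a 15 min room-temperature incubation followed. Third, further NADPH and then DTNB were added to start the reaction. Finally, TNB absorbance was monitored kinetically.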
# AMA1 RON2 block = qHTS for Inhibitors of AMA1-RON; Towards Development of Antimalarial Drug Lead: Primary Screen; Plasmodium falciparum AMA1 (3D7) - RON2 peptide interaction; AlphaScreen AMA1-biotinylated RON2 peptide binding; Potency, µM (top dose mostly 58.2 µM), most hits filed as inhibitors; 360,000 compounds, 0.2% hits; further: nearly all actives have a fitted effect of over 45% in size
#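 AMA1 (3D7) with his tag at 25 nM final met compounds first, then biotinylated RON2 peptide at 25 nM; detection used donor plus acceptor beads, 10 µg/mL apiece, read by AlphaScreen after 30 min at room temperature.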
# Hits are given with their value; – = inactive; ? = inconclusive; · = not tested or not shown; [ ] = remark or other dose. In the library only some 3.2% were active in any assay of this set; here they are far more common. Unless noted, the call rests on the fitted dose curve; in most records, active means well fitted curve in the direction sought with a large enough effect; inconclusive means small, poorly fitted or top-dose-only effect, or another doubt; inactive means no such curve, though single readings can be large; an effect the other way counts as inactive or inconclusive.
SMILES,AmpC no deterg,RE007 growth inh,AmpC inh detg,Sm TGR block,AMA1 RON2 block
O=S(=O)(c1ccc(Br)cc1)N1CCCN(Cc2cccc(F)c2)CC1,–,–,?,–,–[11.6 µM]
COc1ccccc1NC(=O)CCCCCN1C(=O)c2cccc([N+](=O)[O-])c2C1=O,–,–,–,–,–
CSc1nc(-c2ccco2)nn1C(=O)c1cccs1,–,–,–,?,–
COc1ccc2cc(C3CC(c4ccco4)=NN3C(=O)CCC(=O)O)c(Cl)nc2c1 (centres undefined),–,–,?,–,–
CN(C)CCNc1oc(COc2ccc(-c3ccccc3)cc2)nc1C#N,–,–,–,44.7µM,–
CC(=O)OCCNc1cc(SC(C)C)c2nonc2c1[N+](=O)[O-],–,–,–,–,–
CCOC(=O)c1c(S(=O)(=O)N2CCC(C(=O)Nc3ccc(OCC)cc3)CC2)c(C)n(C)c1C,·,·,–,–,·
CCCCc1ccc(C(=O)N/C(=C\c2ccc(C)cc2)C(=O)NC2CCCCC2)cc1,·,·,–,–,·
CCN(c1ccccc1)c1ncnc2c1cnn2-c1ccc(C)cc1C,·,·,–,–,·
CCC1(C)Cc2nc3[nH]c(=S)n(-c4ccc(C)cc4)c(=O)c3cc2CO1 (centres undefined),–,–,–,6.3µM,–
O=C(Nc1ccc(-c2nc3ncccc3o2)cc1)c1ccco1,–,–,?,20µM,–
O=C(O)C1=C[C@@H](c2ccc(C(F)(F)F)cc2)C[C@@H](OCc2ccc(CO)cc2)O1,–,–,–,40µM,–
Cc1ccc2c(=O)cc(C(=O)Nc3ccc(S(=O)(=O)Nc4onc(C)c4C)cc3)oc2c1C,·,·,–,–,·
Cc1ccc(Cl)cc1N1CCN(C(=O)c2c(C)oc3ncnc(N4CCOCC4)c23)CC1,·,·,–,–,·
OCCc1ccc(-c2ccc(Cl)cc2)o1,–,?,–,45µM,–
CCOC(=O)c1cc(C(=O)c2cc(Cl)ccc2O)coc1=N,5µM,–,–,–,–
CC1CCN(CC(CS(=O)(=O)c2ccc([N+](=O)[O-])cc2)N2CCC(C)CC2)CC1 (centres undefined),–,–,–,2.51µM,–
CC(=O)Nc1ncc2c(n1)CC(c1ccco1)CC2=O (centres undefined),–,–,–,–,–
Cc1oc(C)c2c(=O)ccc3c(c12)OC(N)=C(C#N)C3c1ccc(F)cc1 (centres undefined),–,–,–,17.8µM,–
c1ccc(-c2nnsc2-c2ncc[nH]2)cc1,–,–,–,–,–
COc1ccc(-c2nc(C#N)c(NCCCN3CCOCC3)o2)cc1,28.2µM,–,–,–,–
N#Cc1nc(COc2cccc(Cl)c2)oc1NCCN1CCOCC1,–,–,–,35.5µM,–
Cc1[nH][nH]c(=O)c1C(c1ccc(-c2ccc(F)cc2)o1)c1c(C)[nH][nH]c1=O,–,–,–,32µM,–
CCCN1C(=O)c2[nH]nc(-c3ccccc3O)c2C1c1ccc(OCc2ccccc2)c(OCC)c1 (centres undefined),·,·,–,–,·
O=c1cc(CCl)[nH]c2nc3ccccc3n12,–,–,–,22µM,–
SMILES,AmpC no deterg,RE007 growth inh,AmpC inh detg,Sm TGR block,AMA1 RON2 block
CCc1ccccc1Nc1ncnc2c1cnn2-c1ccc(Cl)cc1,·,·,–,–,·
Cc1cc(C(=O)COC(=O)c2ccccc2O)c(C)n1CC1CCCO1 (centres undefined),–,?,–,–,–
CCOC(=O)c1sc2nc(C)n(CC(=O)Nc3cccc(Cl)c3)c(=O)c2c1C,·,·,–,–,·
CC(C)=C1C2C=CC1C1C(=O)N(c3ccc4c(c3)OCO4)C(=O)C21 (centres undefined),–,32µM,–,20µM,–
O=C(Nc1nc2ccccc2[nH]1)c1ccccc1F,–,6.31µM,?,–,–
Nc1c(C(=O)Nc2ccccc2F)sc2nc(-c3ccco3)ccc12,–,–,–,2.8µM,–
CCCC(=O)Nc1ccc(S(=O)(=O)Nc2nccs2)cc1,·,–,·,·,–
CCc1cccc(OCC(=O)Nc2ccc(S(=O)(=O)Nc3ccccn3)cc2)c1,10µM,–,–,·,–
CC1=NN(c2ccccc2)C(=O)/C1=C/C=C/c1ccc(N(C)C)cc1,–[11.4 µM],–,?,–,1.4µM
NS(=O)(=O)c1ccc(NC(=O)COc2cccc3ccccc23)cc1,12.6µM,–,–,–,–
COc1cc(C2NC(=S)NC3=C2CCc2ccccc23)cc(OC)c1OC (centres undefined),–,–,–,–,–
Nc1nc(-c2ccccc2)c(N=Nc2ccccc2Cl)s1,–,–,?,–,14µM
Cc1cccc(-c2oc3ccccc3c2C#CCCO)c1,–,–,?,16µM,–
C/C(=N\NC(=O)c1cc2ccccc2cc1O)c1cc2ccccc2o1,15.8µM,–,–,–,–
CCOc1ccccc1CNC(=O)c1ccc2nc(Cc3ccc(OC)cc3)oc2c1,·,·,–,–,·
N/C(=N\OC(=O)c1cc(Cl)ccc1Cl)c1cccnc1,–,–,–,–,–
CN(CCc1ccccn1)C1CC(=O)N(c2ccc(Cl)cc2)C1=O (centres undefined),–,3.2µM,–,10µM,–
NC(=O)c1sc2nc3c(c(-c4ccco4)c2c1N)CCC3,–,–,?,–,–
COc1ccc(-c2noc(CN(C)Cc3ccc(C)o3)n2)cc1,–,–,–,35.5µM,–
CCOc1ccc(CCNC(=O)C2CCN(c3ncnc4c3nc3n4CCCCC3)CC2)cc1,·,·,–,–,·
Cc1cc(C)cc(NC(=O)CSc2nccn2C2CCCC2)c1,·,·,–,–,·
CN(C)c1ccc(/C=C2\CCC/C(=C\c3ccccc3)C2=O)cc1,–,–,?,–,–
Cn1c(C(=O)N2CCN(C(=O)c3ccco3)CC2)cc2c(=O)n3ccccc3nc21,–,–,–,45µM,–
COc1ccc(C(C(=O)NC2CCCCC2)N(Cc2ccco2)C(=O)CNC(=O)c2ccco2)cc1 (centres undefined),·,–,·,·,–
COc1ccc(CN(C(=O)c2ccco2)c2ccc(Br)cc2)cc1OC,–,–,–,–,–
CCN1CCc2c(sc(-n3cccc3)c2C(CCC(C)C)NC(=O)NCCC(=O)OC)C1 (centres undefined),·,·,–,?,·
Cc1cccc(N2C(=O)CC(Sc3ncn[nH]3)C2=O)c1 (centres undefined),–,?,–,7.08µM,–

# Screening results: PubChem BioAssay, National Center for Advancing Translational Sciences (NCATS)
